# Screening results (PubChem BioAssay)
# The full list was thinned out, with hits kept by preference.
# AmpC inh detg: inhibitors of E. coli AmpC beta-lactamase with detergent; P00811; AmpC hydrolysis of nitrocefin, absorbance 480 nm, 0.01% Triton; Potency, µM (titrated, usually from 114 µM), for the others: top-dose activity change, negative = inhibition, most hits filed as inhibitors; actives 0.041% (n = 370,000);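 note: potency is the fitted concentration of half-maximal effect; 0% = no-compound wells and -100% = no-enzyme wells; nearly all actives have a fitted effect of over 25% in size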
# Target sequence (P00811 whole entry, looked up): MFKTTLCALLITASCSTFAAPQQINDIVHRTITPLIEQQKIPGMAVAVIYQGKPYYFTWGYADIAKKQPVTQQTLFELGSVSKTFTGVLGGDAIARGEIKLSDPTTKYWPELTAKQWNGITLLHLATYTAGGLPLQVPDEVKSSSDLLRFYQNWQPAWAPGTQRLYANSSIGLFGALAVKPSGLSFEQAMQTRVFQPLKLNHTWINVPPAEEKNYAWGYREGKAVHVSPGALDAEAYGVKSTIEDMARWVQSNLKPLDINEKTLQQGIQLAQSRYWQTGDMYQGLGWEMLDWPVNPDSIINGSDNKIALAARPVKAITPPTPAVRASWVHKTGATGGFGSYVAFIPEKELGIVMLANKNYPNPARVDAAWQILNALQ
#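 20 mM phosphate pH 7.0 + 0.01% (detergent screen) or 0.0001% Triton X-100; 5.3 nM AmpC reagent; cpd preinc 15 min RT; nitrocefin (800 uM stock) to start; A480 q20 s × 4 min; Activity was normalised to no-enzyme and no-compound control wells.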
# AmpC no deterg: blocks E. coli AmpC beta-lactamase in detergent-free assay. P00811. AmpC nitrocefin hydrolysis, absorbance 480 nm, 0.0001% Triton. Potency, µM (top dose mostly 57.1 µM), for the others: top-dose activity change, negative = inhibition, actives largely listed as inhibitors. actives 0.52% (n = 330,000);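 note: potency is the fitted concentration of half-maximal effect; plate controls were no compound for no effect and no enzyme for full effect; nearly all actives have a fitted effect of over 20% in size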
#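 AmpC (5.3 nM in the dispensed reagent) in 20 mM phosphate pH 7.0 with 0.01% (detergent screen) or 0.0001% Triton X-100 was preincubated with compounds for 15 min at room temperature. Nitrocefin was then added from an 800 uM solution, and hydrolysis was followed at 480 nm.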
# NS1 inh: inhibitors of influenza NS1 protein function | actives 0.4% (n = 270,000) | AID 2326 | Potency, µM (highest dose often 46.1 µM), for the others: top-dose activity, positive = more growth; calls by dose curve; note: potency is the fitted concentration of half-maximal effect; actives are rising curves; nearly all actives have a fitted effect of over 50% in size
#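 In this qHTS, NS1 from influenza A is expressed in budding yeast, where it slows growth. Cells are switched from glucose to 2% galactose medium (pH 6.0, -URA), treated with compound, and growth recovery is read at OD600.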
# Cycloheximide cs: counter-screen for Shiga toxin inhibitors: cycloheximide protein synthesis inhibition; cell reporter, cycloheximide protein synthesis inhibition counterscreen; max response, %; actives 12% (n = 300,000); in the data active = max response mostly above about 13%, no sharp cut-off; inactive = mostly below about 14%; note: read at 38.3 µM for the half of the compounds with a filed dose; 0% is about no effect
# Shiga inhibitor: inhibitors of Shiga toxin in Vero cells | Vero cells, Shiga toxin protein synthesis inhibition reporter | inhibition, % at 38.7 µM | actives 9.2% (n = 290,000) | AID 2315; in the data active = inhibition mostly above about 28%, no sharp cut-off; inactive = mostly below about 43%; note: 0% is about no effect
# An asterisk follows results filed as active; ? = inconclusive; nt = not tested or not shown. Unless noted, calls come from the whole dose curve; as a rule, active = well fitted curve in the direction sought with a large enough effect; inconclusive = small, poorly fitted or top-dose-only effect, or another doubt; inactive = no such curve, though single readings can be large; an effect the other way counts as inactive or inconclusive.
SMILES,AmpC inh detg,AmpC no deterg,NS1 inh,Cycloheximide cs,Shiga inhibitor
CNC(=S)N/N=C1\C(=O)c2cccc3cccc1c23,?,-19%,-15%,23*,23
O=C(c1ccco1)N1CCN(C(c2ccccn2)c2nnnn2C2CCCC2)CC1 (stereo not drawn),-1%,-3%,-6%,37*,86*
COc1ccc(OCC(=O)Nc2nnc3n2CCS3)cc1,3%,nt,nt,nt,nt
Cc1ccc(NC(=O)NNS(=O)(=O)c2ccc(Br)cc2)cc1,-14%,-22%,1%,-2,13
CC(C)(C)c1ccc(-c2cnco2)cc1,9%,-23%,5%,0,-11
O=C(c1ccc2ccccc2c1)N1CCCC1,-3%,-14%,-17%,5,21
O=C(N/N=C/c1cccc(F)c1)c1ccc(Cl)cc1,-10%,-5%,-3%,44*,119*
C/C(=N\Nc1ccccc1)c1c(O)[nH]c(=O)[nH]c1=O,5%,-18%,-5%,8,10
CCc1ccc2occ(CC(=O)N(Cc3ccccc3)C3CCS(=O)(=O)C3)c2c1 (stereo not drawn),-3%,nt,nt,nt,nt
Cc1nc(Nc2nc3ccccc3o2)nc2c1CCC2,?,107%,-15%,30*,49
COc1cc(NC(=O)CCNS(=O)(=O)c2ccc3c(c2)CCN3C(=O)C2CC2)cc(OC)c1,2%,nt,nt,nt,nt
CCN1C(=S)SC(=O)C1=C1C=C(C)N(CCOC)C(C)=C1,-15%,-13%,-14%,44*,107*
Cc1cc(C)nc(/N=C(\N)Nc2ccc(C(C)C)cc2)n1,4%,-31%,-4%,14*,23
CCN1C(=O)N/C(=C/c2cc(C)n(Cc3ccccc3)c2C)C1=O,-6%,-19%,22%,27*,37*
COc1cccc(OCc2nc3ccccc3c(=O)n2N)c1,-4%,-19%,-16%,27*,84*
COc1ccc(N2C(=O)/C(=C/N(C)C)NC2=S)cc1,2%,1%,6%,1,-3
CCN(CCO)c1ccc(N=Cc2c(O)n(C)c(=S)[nH]c2=O)cc1,1%,-17%,0%,44*,80*
CC1/C(=C\c2ccc(Cl)cc2)C(=O)C2CC1C2(C)C (stereo not drawn),-3%,-20%,-37%,-2,-4
CCSc1ncc(Cl)c(C(=O)Nc2nc3ccc(S(C)(=O)=O)cc3s2)n1,-3%,nt,nt,nt,nt
O=S(=O)(c1ccccc1)n1ccc(-c2cnc(-c3ccccc3)s2)n1,-3%,-29%,9%,10*,31
COC(=O)Cn1cnc2c(cnn2-c2ccccc2)c1=O,2%,-12%,nt,16*,22
CCn1ccc(C(=O)Nc2ccc(N(C)C(C)=O)cc2)n1,-11%,-7%,-1%,23*,45*
Clc1cccc(Cl)c1CNc1ccc(N2CCCC2)cc1,-4%,-33%,6%,20*,85
Clc1ccccc1Cn1cccc1C1=NC(Cc2ccccc2)CO1 (stereo not drawn),2%,nt,nt,nt,nt
CCC(Sc1nc(C)cc(=O)[nH]1)C(=O)Nc1nc(-c2ccccc2)cs1 (stereo not drawn),-3%,-4%,14%,31*,83
SMILES,AmpC inh detg,AmpC no deterg,NS1 inh,Cycloheximide cs,Shiga inhibitor
O=[N+]([O-])c1ccc(/C=C/C2=NN(c3ccccc3)C(c3ccco3)C2)cc1 (stereo not drawn),1%,-31%,10%,15*,41
Fc1ccc(NC(=S)N/N=C/c2cccc(Br)c2)c(F)c1,-14%,?,0%,5,-11
CC1CCCN(Cc2c(O)ccc3c(=O)c(-c4ccccc4Cl)c(C(F)(F)F)oc23)C1 (stereo not drawn),12%,nt,nt,nt,nt
COc1cccc(-c2ncc3ccccc3c2COC(=O)c2ccc(F)cc2)c1,-5%,11%,nt,nt,nt
CN(C)C(=O)c1cc(-c2ccccc2)no1,?,-15%,1%,22*,53*
CCOc1ccc(N=Cc2c(O)c3ccccc3oc2=O)cc1,-15%,-16%,-6%,26*,78*
O=C(CNC(=O)c1cc(Cl)cc([N+](=O)[O-])c1)NC1CC1,nt,-16%,nt,nt,nt
c1ccc(Nc2ccnc(Nc3ccccc3)n2)cc1,2%,-21%,-58%,53*,100*
COc1ccc2nc(SCC(=O)Nc3ccc4[nH]c(=O)[nH]c4c3)[nH]c2c1,-5%,-15%,nt,nt,nt
O=C(NCCc1cccc(Cl)c1)c1ccc(OC2CCN(Cc3ccccn3)CC2)cc1,-13%,110%,-3%,51*,53*
